Several values for one entry are separate records, joined by “and”; a condition that tells them apart may be missing. Equal values may be shown once. The panel holds about 83,000 compounds, 20% with a hit somewhere; the sample as a whole holds those more often.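 Each cell line was grown in a 96-well plate and treated with one concentration of compound for 48 hours. Values below 10 were considered active.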 Values without a mark were called inactive. Activity calls are given as the source filed them.
test system: MDA-MB-468 breast; test: NCI-60 one-dose screen, 48 h (100 = growth as untreated, 0 = no growth, -100 = all killed); settings: 10 µM unless noted

Compound | growth
COc1cccc(-c2nc3sccn3c2-c2ccnc(NCCN3CCCNS3(=O)=O)n2)c1 | 102%
CCc1cccc(Cl)c1 | 113%
O=C1c2cc3c(cc2-c2c1c1ccc(Cl)cc1c(=O)n2C[C@H](O)[C@@H](O)[C@H](O)CO)OCO3 | -63.4% (active)
COc1ccc(-c2cc(-c3ccccc3)nc(NCCNc3ccnc4cc(Cl)ccc34)n2)cc1 | -73.7% (active)
O=C(O)CCCn1c(SCc2c(Cl)cccc2Cl)nc2ccsc2c1=O | -4.76% (active)
Nc1nc2ccc([C@@H]3Nc4ccc5[nH]ncc5c4[C@H]4[C@H]5CCC(C5)[C@H]43)cc2s1 | -14.4% (active)
CCCCCCCCCCCCCCCCCC(=O)OCCCCCCC | 114%
NC1CCC(Nc2nc(NCc3ccc(-c4cccs4)nc3)c3ncn(C4CCCC4)c3n2)CC1 (stereo not given) | -65.8% (active)
CCNC(=O)N1CCc2cc(OC)c(OCCc3ccc(OC)c(N)c3)cc2C1c1cc(C)c(C)cc1C (stereo not given) | 42%
S=C(NCc1ccc2c(c1)OCO2)N1CCN(c2ncnc3c2oc2ccccc23)CC1 | -11% (active)
COc1ccc2[nH]cc(C(c3ccc(Cl)cc3)N3CCCC3)c2c1 (stereo not given) | 84%
O=C(Nc1nc(Cl)nc(Nc2ccc(N3CCOCC3=O)cc2)n1)c1ccc(Cl)s1 | 68.1%
COc1ccc(NC(=O)CCn2cnc3c(cc(-c4ccccc4)n3-c3ccccc3)c2=O)cc1 | 79.5%
COc1cnc2c(c1)C(=O)c1c-2n(CCCNC2=NCCS2)c(=O)c2cc(Cl)ccc12 | -4.65% (active)
COc1cc(-c2cc(-c3ccc(Nc4ncnc5cc(Cl)ccc45)cc3)nc(N3CCCCC3)n2)cc(OC)c1OC | 107%
COc1ccccc1C1OC2=Nc3cc(C)c(C)cc3NC2C1=O (stereo not given) | 66.2%
CC1(C)CC2(C)OC2C2(C1)N=NC(=Nc1ccccc1)O2 (stereo not given) | -15.6% (active)
CN1CCN(Cc2ccc(NC(=O)c3cncc(C#Cc4cnc5ccc(N6CCOCC6)nn45)c3)cc2C(F)(F)F)CC1 | -70.8% (active)
CN(C)c1ccc(/C=c2\s/c(=C\C(=O)C(C)(C)C)[nH]c2=O)cc1 | 109%
COc1ccc(CCNC2=CC(=O)CCC2)cc1OC | 109%

Compound | growth
C=C1CCC2C3(C)COC(c4c(OC)cccc4OC)OC3CCC2(C)C1C/C=C1/C(=O)OCC1O (stereo not given) | 20.2%
Cc1cc2ccccc2cn1 | 96.6% and 102%
COc1cc(/C(C)=C(\c2ccc(Cl)cc2)c2ccc(OCCN(C)C)cc2)ccc1F | 45.6%
COc1ccc(-c2nc(SCC(=O)Nc3ccc(C(=O)/C=C/c4ccc(Cl)cc4)cc3)[nH]c(=O)c2C#N)cc1 | 39.4%
O=C(/C=C/c1c(Cl)nc2sccn12)c1nccs1 | 75.7%
COc1ccc2nc3ccccc3c(NCc3ccc(F)cc3)c2c1 | -23.9% (active)
COc1ccc(-c2ccc3c(c2)sc2nc(-c4ccc(F)cc4)cn23)cc1 | 66.7%
C=CC(=O)N(C)[C@H]1C[C@H]2OC(C)(C1OC)n1c3ccccc3c3c4c(c5c6ccccc6n2c5c31)C(=O)NC4 (stereo not given in full) | -52.4% (active)
CC1(n2nnnc2N2CCCN(c3ncccc3N)CC2)CCC1 | 93%
CCc1cnc2ccccc2c1/C=C/c1ccc(N(C)C)cc1 | 24.9%
Cc1ccccc1NC(=O)c1sc2nc(C)c(C(=O)/C=C/c3ccccc3)cc2c1N | 9.61% (active)
COC(=O)[C@]12CC[C@@H](C)[C@H](C)[C@@H]1C1=CC[C@@H]3[C@@]4(C)CC(=O)[C@H](O)[C@@](C)(CO)[C@@H]4C(=O)C[C@@]3(C)[C@]1(C)CC2 | -4.93% (active)
COc1ccc(Cl)c(Nc2nc3ccccc3nc2NS(=O)(=O)c2cccc(NC(=O)C(C)(C)N)c2)c1 | 21.5%
O=C(Nc1ccccn1)[C@H](O)[C@@H](O)C(=O)N1CCOCC1 | 119%
COc1ccccc1-n1cc(C#N)c(N)c1C(=O)c1ccc(Cl)cc1 | 51.6%
CCCCCC(=O)OCCC1CCCCC1 | 99%
CCCCOc1ncnc2nc[nH]c12 | 98.5%
NCCC(=O)c1ccc(Cl)cc1 | 113%
O=C(COc1cccc2cccnc12)Nc1ccc(C(=O)/C=C/c2ccc(Cl)cc2)cc1 | 89.3%
COc1cc2nc(-c3ccc(Cl)cc3)cc(OCCCN3CCOCC3)c2cc1OC | 59.9%

Source: PubChem BioAssay (NCI)
